{"source": "PubChem BioAssay AID2314", "about": "(National Center for Advancing Translational Sciences (NCATS), 2010)", "note": "The whole screen tested about 300,000 compounds, of which about 37,000 (12%) were called active. Cut-off read from the data, not from the text of the source: active = max response mostly above about 13% (no sharp cut-off); inactive = mostly below about 14%. Only a selection was taken, and actives are over-represented in it overall."}
{"test": "Cycloheximide Counterscreen for Small Molecule Inhibitors of Shiga Toxin; note: read at 38.3 µM for the half of the compounds with a filed dose; 0% is about no effect", "settings": "cell reporter, cycloheximide protein synthesis inhibition counterscreen; stronger effect = higher value"}
{"smiles": "CCOC(=O)c1c(-c2ccc(-c3ccccc3)cc2)csc1NC(=O)CCC(=O)O", "max response": "-2.27% (inactive)"}
{"smiles": "CC1CCN(C(=S)c2ccc(-c3ccc(Cl)cc3Cl)o2)CC1", "max response": "8.41% (inactive)"}
{"smiles": "O=C1CC(C(F)(F)C(F)(F)C(F)(F)C(F)(F)F)=Nc2ccccc2N1", "max response": "1.33% (inactive)"}
{"smiles": "O=C(Nc1ccccc1Cl)/C(Cl)=C(\\Cl)S(=O)c1ccccc1", "note": "(stereo not given)", "max response": "14.2% (inactive)"}
{"smiles": "CCOC(=O)c1c(C)[nH]c(C)c1S(=O)(=O)N(C)CC(=O)Nc1ccccc1C", "max response": "-6.33% (inactive)"}
{"smiles": "Cc1ccc(Cl)cc1NC(=O)C1CCN(S(C)(=O)=O)CC1", "max response": "8.41% (inactive)"}
{"smiles": "O=C(Nc1c2c(nn1-c1cccc(Cl)c1)CS(=O)(=O)C2)c1cccs1", "max response": "-4.62% (inactive)"}
{"smiles": "CCOc1ccc(NC(=O)Nc2cc(C)ccc2OC)cc1", "max response": "25.4% (active)"}
{"smiles": "Cc1c(C(=O)N/N=C/c2ccccc2)[nH]c2c([N+](=O)[O-])cccc12", "max response": "1.12% (inactive)"}
{"smiles": "O=C(Cc1c[nH]c2ccccc12)OCCOC(=O)Cc1c[nH]c2ccccc12", "max response": "-4.53% (inactive)"}
{"smiles": "Cc1cnc(CN(C)C(=O)C2CCC(=O)N(CCc3cccc(F)c3)C2)[nH]1", "note": "(stereo not given)", "max response": "-1.18% (inactive)"}
{"smiles": "COc1ccc(NC(=O)C2COc3ccccc3O2)cc1", "note": "(stereo not given)", "max response": "41% (active)"}
{"smiles": "CC(=O)c1cccc(-n2nnnc2SCC(=O)NNC(=O)C2CCCCC2)c1", "max response": "0.0917% (inactive)"}
{"smiles": "COc1ccc(CCNC(=S)NC(=O)/C=C/c2ccc(C)cc2)cc1OC", "max response": "9.56% (inactive)"}
{"smiles": "CCN1CC(CN(C)Cc2nc(-c3ccc(Cl)cc3)no2)CC1=O", "note": "(stereo not given)", "max response": "6.16% (inactive)"}
{"smiles": "Nc1ccccc1Sc1ccc(C(F)(F)F)cc1[N+](=O)[O-]", "max response": "-0.845% (inactive)"}
{"smiles": "O=[N+]([O-])c1cccc(C2=NCCS2)c1", "max response": "7.65% (inactive)"}
{"smiles": "Cc1cc(=O)[nH]c2nnnn12", "max response": "4.1% (inactive)"}
{"smiles": "Cc1cc(Nc2ccccc2)n(CCC#N)n1", "max response": "-3.59% (inactive)"}
{"smiles": "CC(C)c1nnc(NC(=O)COC(=O)/C=C/c2ccc([N+](=O)[O-])cc2)s1", "max response": "-2.23% (inactive)"}
{"smiles": "Cc1cc2occ(CC(=O)NNC(=O)c3ccccc3F)c2cc1C", "max response": "-1.94% (inactive)"}
{"smiles": "COc1ccc(-c2cc(C(=O)NCc3ccco3)no2)cc1OC", "max response": "8.2% (inactive)"}
{"smiles": "CCN(Cc1ccccc1)C(=O)CN1C(=S)NC(C)(C)CC1C", "note": "(stereo not given)", "max response": "-3.52% (inactive)"}
{"smiles": "CCN(CC)CCN(C(=O)c1ccc(S(=O)(=O)N2CCOCC2)cc1)c1nc2cc3c(cc2s1)OCCO3", "max response": "13.6% (active)"}
{"smiles": "CC(=O)c1ccc(N2CCN(C(=O)C3CCN(S(=O)(=O)c4ccc5c(c4)CC(C)N5C(=O)C4CC4)CC3)CC2)cc1", "note": "(stereo not given)", "max response": "-0.93% (inactive)"}
{"smiles": "O=C(Nc1ccc(C(=O)NCc2ccccc2Cl)cc1)C1=CSCCO1", "max response": "31.9% (active)"}
{"smiles": "Cc1ccc2nc(C)cc(N/N=C/c3ccc(F)cc3)c2c1", "max response": "-2.09% (inactive)"}
{"smiles": "COc1ccc(NS(=O)(=O)c2ccc(Oc3c(C#N)cccc3C#N)cc2)cc1", "max response": "5.34% (inactive)"}
{"smiles": "Cc1ccc(C(=O)O)cc1-c1ccc(/C=C2\\SC(=O)N(CC(=O)Nc3ccc4c(c3)OCO4)C2=O)o1", "max response": "-2.31% (inactive)"}
{"smiles": "Cc1cccc(C)c1NC(=O)c1ccc(CN2CCc3ccccc3C2)cc1", "max response": "-1.05% (inactive)"}
{"smiles": "Cc1ccc(S(=O)(=O)NCC(=O)N(CC(=O)NC(C)(C)C)Cc2cccs2)cc1", "max response": "0.104% (inactive)"}
{"smiles": "Cc1ccc(NS(=O)(=O)c2cn(C)c(=O)n(C)c2=O)c(C)c1", "max response": "-0.304% (inactive)"}
{"smiles": "COc1ccc(C(=O)NC(=S)N2CCNC(=O)C2CC(=O)OC(C)C)cc1", "note": "(stereo not given)", "max response": "0.131% (inactive)"}
{"smiles": "Cc1c(C(=O)NC2CCCCC2)oc2ccccc12", "max response": "39.2% (active)"}
{"smiles": "O=C(O)c1ccc(/C=N/NC(=O)c2ccc(Br)cc2)cc1", "max response": "-2.33% (inactive)"}
{"smiles": "CCCN1C2=C(C(=O)CCC2)C(c2ccc(O)c(Br)c2)C2=C1CCCC2=O", "max response": "-1.08% (inactive)"}
{"smiles": "O=C(O)c1ccc(S(=O)(=O)N2CCOCC2)o1", "max response": "-6.82% (inactive)"}
{"smiles": "CCOc1ccc(C2C(C#N)=C(N)N(N(C)C)C3=C2C(=O)CCC3)cc1", "note": "(stereo not given)", "max response": "0.68% (inactive)"}
{"smiles": "CS(=O)(=O)Nc1ccc(C2=NN(S(C)(=O)=O)C(c3cccs3)C2)cc1", "note": "(stereo not given)", "max response": "33.7% (active)"}
{"smiles": "O=C(Nc1nnc(Cc2ccc(Cl)cc2)s1)c1cccnc1", "max response": "1.24% (inactive)"}
{"smiles": "CCOC(=O)/C(=N\\Nc1cc(Cl)ccc1Cl)N1CCN(C)CC1", "max response": "-1.84% (inactive)"}
{"smiles": "C=CCCC(=O)Nc1nc(C)c(-c2csc(Nc3ccc(Cl)cc3)n2)s1", "max response": "-1.48% (inactive)"}
{"smiles": "FC(F)(F)c1cccc(-c2cc3ccccc3nc2N2CCCC2)c1", "max response": "3.78% (inactive)"}
{"smiles": "Cc1cc(C)nc(SCC(=O)c2ccc(Cl)cc2)n1", "max response": "2.56% (inactive)"}
{"smiles": "O=C(Cc1ccccc1)Nc1cccc(C(=O)N/N=C/c2ccco2)c1", "max response": "0.305% (inactive)"}
{"smiles": "CCn1c(=S)sc2c(=O)n(CC(=O)Nc3cccc(Br)c3)c(C)nc21", "max response": "-2.2% (inactive)"}
{"smiles": "CC(C)(C)NC(=O)COc1ccc(CNc2ccc3[nH]c(=O)[nH]c3c2)cc1", "max response": "-1.49% (inactive)"}
{"smiles": "COc1ccc(CNC(=O)C2CCN(C(=O)c3ccco3)CC2)cc1", "max response": "-5.74% (inactive)"}
{"smiles": "CCC(C)(C)c1ccc(Oc2ccc(NC(=O)COC(=O)C3=COCCO3)cc2)cc1", "max response": "5.65% (inactive)"}
{"smiles": "CCOC(=O)C1=C(C(=O)OCC)C(C(=O)OCC)N(S(=O)(=O)C(F)(F)F)c2ccccc21", "note": "(stereo not given)", "max response": "2.14% (inactive)"}
{"smiles": "O=C(Cn1nc(Cc2cccnc2)c2ccccc2c1=O)NCC1COc2ccccc2O1", "note": "(stereo not given)", "max response": "-4.83% (inactive)"}
{"smiles": "COc1ccc(CCNC(=O)CCn2c(=O)c3ccccc3n(CC(=O)NCC3CCCO3)c2=O)cc1OC", "note": "(stereo not given)", "max response": "11% (inactive)"}
{"smiles": "Cc1cc(C)c(C(=O)CSc2nc(C)cc(=O)[nH]2)c(C)c1", "max response": "6.02% (inactive)"}
{"smiles": "Oc1cccc2ccc(/C=C/c3ccc(Br)s3)nc12", "max response": "56.7% (active)"}
{"smiles": "COC(=O)c1ccc(-c2noc(CN(Cc3ccccn3)CC3CCCO3)n2)cc1", "note": "(stereo not given)", "max response": "-2.22% (inactive)"}
{"smiles": "O=C(NC1CCN(C(=S)Nc2ccc(Cl)cc2)CC1)C1CCCCC1", "max response": "-3.84% (inactive)"}
{"smiles": "c1csc(-c2nc(-c3ccncc3)no2)c1", "max response": "29.3% (active)"}
{"smiles": "COc1ccc(N2CC(C(=O)NCCS(=O)(=O)N3CCN(c4ccccc4)CC3)CC2=O)cc1", "note": "(stereo not given)", "max response": "5.23% (inactive)"}
{"smiles": "Cc1nc(COc2cc3oc(=O)cc(C)c3cc2Cl)cs1", "max response": "5.56% (inactive)"}
{"smiles": "O=C(NC(Cc1ccccc1)C(=O)O)/C(=C\\c1ccccc1)NC(=O)c1ccco1", "note": "(stereo not given)", "max response": "-3.05% (inactive)"}
{"smiles": "NS(=O)(=O)c1ccccc1NC(=O)c1c(O)c2ccccc2[nH]c1=O", "max response": "41.2% (active)"}
{"smiles": "COc1ccc(S(=O)(=O)NC(C)c2ccccc2)cc1C(=O)N1CCCCC1", "note": "(stereo not given)", "max response": "8.07% (inactive)"}
{"smiles": "CC(=O)c1c(C)[nH]c(C(=O)OCC(=O)Nc2sc3c(c2C#N)CCCC3)c1C", "max response": "-1.13% (inactive)"}
{"smiles": "COC(=O)c1cc(C(=O)NC(C)C2CC3CCC2C3)cc([N+](=O)[O-])c1", "note": "(stereo not given)", "max response": "-12.3% (inactive)"}
{"smiles": "O=S(=O)(Nc1ccc2nc(-c3ccco3)[nH]c2c1)c1ccccc1", "max response": "33.7% (active)"}
{"smiles": "CCc1ccc(/C=N/NC(=O)c2ccc(OC3CCCC3)cc2)s1", "max response": "12.2% (inactive)"}
{"smiles": "COc1ccc(OCC(=O)N2CCN(C(=O)c3cccs3)CC2)cc1", "max response": "-2.3% (inactive)"}
{"smiles": "CCOC(=O)Cc1csc(NC(=O)CSc2nc(C)cc(=O)[nH]2)n1", "max response": "-1.4% (inactive)"}
{"smiles": "CCOC(=O)c1ccc(NC(=O)c2nc[nH]c2C(=O)NCc2ccccc2)cc1", "max response": "-1.19% (inactive)"}
{"smiles": "O=C(Nc1cccc(O)c1)c1ccc(C(=O)c2ccccc2)o1", "max response": "40.5% (active)"}
{"smiles": "COc1cccc(CNC(=O)C2CCCN(S(=O)(=O)N3CC(C)CC(C)C3)C2)c1", "note": "(stereo not given)", "max response": "3.03% (inactive)"}
{"smiles": "Cn1nnc2cc(C(=O)NCCC3=CCCCC3)ccc21", "max response": "36.9% (active)"}
{"smiles": "O=C(NN=C1CCC(=NNC(=O)c2cccnc2)CC1)c1cccnc1", "max response": "22.4% (active)"}
{"smiles": "COc1nc(NCc2ccc(Cl)cc2)nc(OC)n1", "max response": "9.12% (inactive)"}
{"smiles": "CS(=O)(=O)N(Cc1ccccc1Cl)c1ccc(C(=O)NCc2cccnc2)cc1", "max response": "-1.15% (inactive)"}
{"smiles": "Cc1c(Cl)cccc1NC(=O)[C@@]1(CC(=O)O)CC(/C=C/c2ccccc2)=NO1", "max response": "9.29% (inactive)"}
{"smiles": "CCOC(=O)c1ccc(-c2ccc(C(=O)Nc3cccnc3)o2)cc1", "max response": "32.1% (active)"}
{"smiles": "CCCCn1nc(C(=O)N2CCc3ccccc32)c2ccccc2c1=O", "max response": "1.07% (inactive)"}
{"smiles": "Fc1ccc(CNc2nc3ccccc3n3nnnc23)cc1", "max response": "13.3% (active)"}
{"smiles": "Cn1c(=O)c2cn(-c3cccc4ccccc34)cc2n(C)c1=O", "max response": "18.7% (inactive)"}
{"smiles": "COc1cccc(/C=N/NC(=O)c2cccc([N+](=O)[O-])c2)c1OS(=O)(=O)c1ccc(C)cc1", "max response": "1.94% (inactive)"}
{"smiles": "Cc1ccc(C)c(NC(=O)CCC(=O)NNC(=O)c2cccs2)c1", "max response": "5.25% (inactive)"}
{"smiles": "COC(=O)Cn1cnc2scc(-c3ccc(C)c(C)c3)c2c1=O", "max response": "-2.51% (inactive)"}
{"smiles": "COc1ccc(C)cc1S(=O)(=O)NCCc1ccccc1", "max response": "-1.77% (inactive)"}
{"smiles": "O=C(Cn1cc(C(=O)C2CC2)c2ccccc21)Nc1ccccc1Cl", "max response": "-7.35% (inactive)"}
{"smiles": "CCCCC[C@H]1CN(C2CCCCC2)C(=O)[C@@H]1CC(=O)NCc1ccc(OC)cc1", "max response": "-1.9% (inactive)"}
{"smiles": "Cc1ccc2nc(SCC(=O)NC3CCCC3)[nH]c2c1", "max response": "-3.78% (inactive)"}
{"smiles": "O=c1[nH]c(/C=C\\c2cccc(C(F)(F)F)c2)nc(O)c1[N+](=O)[O-]", "max response": "-0.44% (inactive)"}
{"smiles": "CCn1cc(CN2CCC(C(=O)Nc3cccc(-c4cccc(Cl)c4)c3)CC2)cn1", "max response": "-10.1% (inactive)"}
{"smiles": "Cc1cc(C(F)(F)F)nc(SCC(=O)Nc2nccs2)n1", "max response": "-1.23% (inactive)"}
{"smiles": "O=C(c1cc(COc2ccc(F)c(F)c2)on1)N1CCOCC1", "max response": "42.1% (active)"}
{"smiles": "COc1ccc(CCNC(=O)c2ccccc2OCc2ccccc2)cc1", "max response": "-1.84% (inactive)"}
{"smiles": "C/C(=C/c1ccccc1)C(=O)N1CCN(c2ccccc2)CC1", "max response": "20% (inactive)"}
{"smiles": "CS(=O)(=O)n1nc(-c2ccccc2)nc1NCc1ccco1", "max response": "13.9% (inactive)"}
{"smiles": "N#Cc1c(NC(=O)c2ccc(N3CCOCC3)c([N+](=O)[O-])c2)sc2c1CCCC2", "max response": "1.18% (inactive)"}
